“And” between values parts separate entries of the source, which are not always exact repeats. Equal values may be shown once. About 4,600 (6%) of roughly 77,000 compounds were called active. About 1% were inconclusive and are not listed.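 The calls were made as follows: active = mean inhibition above about 93%, with at least 55% of replicates each passing it (limit read from the data, passing the limit was not always enough); inconclusive = only one of those two conditions holds; inactive = neither condition holds.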 This excerpt belongs to a sample that is enriched for actives.

Drawing on PubChem BioAssay AID624255 (Broad Institute, 2012), this text covers inhibition for 25 compounds.

A short description of this assay: growth inhibition of T. cruzi in host fibroblasts – cell-based, beta-gal Tulahuen parasites, NIH3T3 host, luminescence, primary screen (AID 624255). The note with it: T. cruzi beta-gal in NIH3T3, GalScreen luminescence, 90 h; at 8.34 µM; active compounds read high.
Take `O=C(O)[C@H]1[C@H](CO)[C@H]2Cn3c(ccc(-c4ccccc4F)c3=O)[C@@H]1N2C(=O)c1cccnc1`: the inhibition (in general, the change of the read-out against control, counted positive when it falls) was 30% (inactive).
In the case of `O=C(Cc1ccccc1)N1CCCCN2[C@H](CO)[C@H](c3ccc(C#Cc4ccccc4)cc3)[C@H]2C1`, the inhibition is 94.6% (inactive).
As for `O=C(Cc1ccccn1)N1CCCCN2[C@@H](CO)[C@@H](c3ccc(C#Cc4ccccc4)cc3)[C@@H]2C1`, the inhibition is 110% (active).
Consider `C[C@H]1CN([C@@H](C)CO)C(=O)CCCn2nncc2CO[C@H]1CN(C)C(=O)Oc1cccc2ccccc12`, for which the inhibition is -20.3% (inactive) and -6.68% (inactive).
Consider `COC(=O)[C@@H]1[C@@H](CO)[C@@H]2Cn3c(ccc(C4=CCCCC4)c3=O)[C@H]1N2CC1CC1`, for which the inhibition is 48.5% (inactive).
The figure for `COC(=O)[C@H]1[C@H](CO)[C@H]2Cn3c(ccc(-c4ccccc4F)c3=O)[C@@H]1N2C(=O)C1CCC1` is 44.2% (inactive); for `O=C(O)[C@H]1[C@H](CO)[C@H]2Cn3c(cccc3=O)[C@@H]1N2C(=O)c1ccccc1` it is 42.5% (inactive); for `C/C=C/c1ccc([C@H]2[C@H](CO)N3CCCCN(C(=O)Cc4ccncc4)C[C@@H]23)cc1` it is 126% (active).
In the case of `O=C(Cc1ccncc1)N1CCCCN2[C@H](CO)[C@@H](c3ccc(C#CC4(O)CCCC4)cc3)[C@H]2C1`, the inhibition was 63% (inactive).
Turning to `O=C(Cc1cccnc1)N1CCCCN2[C@@H](CO)[C@H](c3ccc(C#CC4CCCC4)cc3)[C@@H]2C1`, the inhibition is 110% (active).
For `OC[C@@H]1[C@H]2c3ccccc3NC[C@H]2N1Cc1cccnc1`, the inhibition was 77.8% (inactive).
Turning to `O=C(Cc1ccncc1)N1CCCCN2[C@@H](CO)[C@H](c3ccc(-c4ccncc4)cc3)[C@@H]2C1`, the inhibition was 60.5% (inactive).
`COc1cccc(-c2ccc([C@H]3[C@H]4CN(C(=O)Cc5ccncc5)CCCCN4[C@H]3CO)cc2)c1`: the inhibition was 80.9% (inactive).
The figure for `COC(=O)C[C@@H]1CC[C@@H]2NC[C@@H](O)COC[C@H]2O1` is 54.8% (inactive); for `COC(=O)[C@@H]1[C@@H](CO)[C@@H]2Cn3c(ccc(-c4ccc(F)cc4)c3=O)[C@H]1N2C(C)=O` it is -2.43% (inactive).
As for `COc1ccc(-c2ccc([C@H]3[C@H](CO)N4CCCCN(C(=O)Cc5ccncc5)C[C@@H]34)cc2)cc1`, the inhibition was 102% (active).
`O=C(Cc1ccccc1)N1CCCCN2[C@H](C1)[C@H](c1ccc(C#CC3(O)CCCC3)cc1)[C@@H]2CO`: the inhibition was 84.7% (inactive).
The figure for `O=C(Cc1ccccn1)N1CCCCN2[C@H](C1)[C@H](c1ccc(-c3ccccc3F)cc1)[C@@H]2CO` is 16.7% (inactive); for `O=C(Cc1ccncc1)N1CCCCN2[C@@H](CO)[C@H](c3ccc(C#CC4(O)CCCC4)cc3)[C@@H]2C1` it is 93.8% (inactive); for `COC(=O)[C@H]1[C@H](CO)[C@H]2Cn3c(ccc(C4=CCCC4)c3=O)[C@@H]1N2C(=O)CC1CC1` it is 11.8% (inactive).
With `COc1ccc(C#Cc2ccc([C@H]3[C@H](CO)N4CCCCN(C(=O)Cc5ccccc5)C[C@@H]34)cc2)cc1`, the inhibition was 109% (active).
With `COc1cccc(-c2ccc3n(c2=O)C[C@@H]2[C@@H](CO)[C@H](C(=O)O)[C@H]3N2C(=O)c2cnccn2)c1`, the inhibition was 39.3% (inactive).
`N#Cc1cccc(-c2ccc([C@H]3[C@@H](CO)N4CCCCN(C(=O)Cc5cccnc5)C[C@@H]34)cc2)c1`: the inhibition is 61.2% (inactive).
On to `COC(=O)[C@H]1[C@H](CO)[C@H]2Cn3c(ccc(-c4cccc(F)c4)c3=O)[C@@H]1N2Cc1ccccc1`, for which the inhibition was 8.82% (inactive).
Regarding `C[C@H]1CN([C@@H](C)CO)C(=O)CCCn2nncc2CO[C@H]1CN(C)C(=O)Oc1ccccc1`, the inhibition was 32% (inactive) and -17.3% (inactive).
